The source of these data is PubChem BioAssay AID1117319 (Southern Research Institute, 2015).

Screen size: about 260,000 compounds; about 1,500 (0.58%) were called active. Not shown: some 5% with an inconclusive outcome.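 The calls were made as follows: active = inhibition above a set limit at one or more doses, reproduced on every date tested; inconclusive = results disagree between test dates, or hit never tested in dose response; inactive = the rest.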 Not all results are given here. Entries with a potency or affinity are not part of this list.

In general, inhibition refers to the drop in the measured response relative to a control, in per cent.

The target of this assay is Virion infectivity factor (Human immunodeficiency virus type 1 group M subtype B (isolate BH10)) + Virion infectivity factor (Human immunodeficiency virus type 1 group M subtype B (isolate BRU/LAI)) + Virion infectivity factor (Human immunodeficiency virus type 1 group M subtype B (isolate PCV12)) + Virion infectivity factor (Human immunodeficiency virus type 1 group M subtype B (isolate HXB2)) + DNA dC->dU-editing enzyme APOBEC-3G (Homo sapiens) (UniProt P69720+P69721+P69722+P69723+Q9HC16). Briefly: HIV-1 Vif–A3G interaction blockers – biochemical, TR-FRET, GST-Vif 1-94, biotin-A3G peptide, dose response retest, primary screen (AID 1117319).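 Also: Vif residues 1-94 fused to GST binding biotinylated APOBEC3G peptide 110-148; 0% = full assay without inhibitor and 100% = GST in place of GST-Vif.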 As to conditions: TR-FRET GST-Vif / biotin-A3G peptide binding; stronger effect = higher value.
In the case of `CSCCC(NC(=O)/C(=C\c1ccc(Cl)cc1)NC(=O)c1ccccc1)C(=O)O` (configuration not stated), the inhibition is 1.24% (inactive). For `CCOc1ccccc1C(c1c(C)n(C)n(-c2ccccc2)c1=O)c1c(C)n(C)n(-c2ccccc2)c1=O`, the inhibition is -1.18% (inactive).

Take `COc1cccc(=O)c2c(C)n(-c3cc(C)cc(C)c3)c(C)c12`: the inhibition is 21.8% (inactive). Under `COc1ccc(-n2c(C)c3c(OC)cccc(=O)c3c2C)cc1` stands 32.9% (inactive); under `CCOc1ccccc1-c1cc(-c2ccccc2)nc2c1c(=O)n(C)c(=O)n2C`, -7.81% (inactive); under `COc1ccc(CNC(=O)Cn2cnc3c(OCc4ccccc4)ncnc32)cc1`, -3.17% (inactive). As for `Cc1ccc(S(=O)(=O)Nc2ccccc2-c2ccccc2)cc1`, the inhibition was -0.15% (inactive). As for `Cc1ccc(S(=O)(=O)c2c(C)nn(C(C)(C)C)c2OC(=O)CC(C)C)cc1`, the inhibition is -0.23% (inactive). For `CCN1CCN(C(=O)Cn2cnc3sc(C)c(S(=O)(=O)N4CCN(c5ncccn5)CC4)c3c2=O)CC1`, the inhibition was 6.94% (inactive).

As for `COCCN=c1scc(-c2cccs2)n1/N=C(\C)c1ccco1`, the inhibition is -4.46% (inactive). Regarding `CN=c1scc(C)n1/N=C/c1cc(Br)c(O)c(OC)c1`, the inhibition is 17.7% (inactive). Take `CN=c1scc(-c2ccccc2F)n1/N=C/c1ccc[nH]1`: the inhibition was 3.11% (inactive).

Regarding `CCN=c1scc(-c2cccs2)n1/N=C/c1cc(OC)ccc1O`, the inhibition was 11.2% (inactive). For the molecule `CCOc1ccc(C(=O)NCC(C)C)cc1`, the inhibition was 1.08% (inactive). In the case of `Cc1ccc(C)c(NC(=O)N2CCc3ccccc3C2)c1` it was -0.5% (inactive); in that of `Cc1cc(C)n(CC2CC(=O)N(c3ccc(Cl)cc3)C2=O)n1` (configuration not stated), -0.66% (inactive); in that of `CC(=O)N1CCN(C(=O)c2ccc(Oc3ccccc3)cc2)CC1`, -9.55% (inactive). On to `Cc1ccc(N2C(=O)CN(Cc3sccc3C)C2=S)cc1C`, for which the inhibition was 8.31% (inactive). `CC1C/C=C/C=C/C=C/C=C/C(O[C@@H]2O[C@H](C)[C@@H](O)[C@H](N)[C@@H]2O)CC2OC(O)(CC(O)CC3OC3/C=C/C(=O)O1)CC(O)C2C(=O)O` (some centres not stated): the inhibition is -4.31% (inactive). On to `COc1ccc(C(=O)O/N=C(\N)c2ccccc2)c(OC)c1`, for which the inhibition is 2.57% (inactive). Consider `O=C1NC2(CCCCC2)C(=O)N1Cc1cc(=O)n2ccsc2n1`, for which the inhibition is -0.24% (inactive). In the case of `CC(C(=O)NCc1ccc2c(c1)OCO2)c1ccc([N+](=O)[O-])cc1` (configuration not stated) it was 6.03% (inactive). Regarding `Nc1nc(SCc2ccccc2)c2[nH]cnc2n1`, the inhibition is -9.37% (inactive).

As to `CNc1ncnc(Sc2nc(N)nc3nc[nH]c23)c1[N+](=O)[O-]`, the inhibition is 16.1% (inactive). In the case of `CC1(C)C2C(Cl)(Cl)C2(C)c2ccccc2N1C=O` (configuration not stated), the inhibition was -2.3% (inactive). In the case of `COc1ccc(-c2nc3ccccc3n2OCC(=O)O)cc1`, the inhibition was 15.9% (inactive). Turning to `COc1ccc(-c2nc3ccccc3n2OC(C)C(=O)O)cc1` (configuration not stated), the inhibition is -3.4% (inactive).

With `Cn1[nH]c(C(F)(F)F)c(C=NCc2ccc(Cl)cc2)c1=O`, the inhibition was -4.02% (inactive). On to `COc1cccc(-c2cc3c(=O)n(-c4ccccc4)c(=S)[nH]c3s2)c1`, for which the inhibition was -16.9% (inactive). On to `Cc1c(C)n2c3c(cccc13)CC2`, for which the inhibition is 3.05% (inactive). `CC(=O)c1ccc(NC(=O)c2cccc(NC(=O)c3ccccc3)c2)cc1`: the inhibition was -13.5% (inactive). In the case of `O=C(c1ccccc1)c1ccc2nc(-c3ccco3)c(-c3ccco3)nc2c1` it was 3.26% (inactive); in that of `O=C(Nc1ccc(N2CCOCC2)cc1)c1ccc2nc(-c3ccco3)c(-c3ccco3)nc2c1`, 10.5% (inactive). As to `O=C(Nc1cccc(C(F)(F)F)c1)c1ccco1`, the inhibition is -3.65% (inactive). In the case of `O=C(Nc1ccccc1)c1cccc(C(F)(F)F)c1` it was 0.71% (inactive).

In the case of `O=C(Nc1cccc(-c2nnc(-c3ccco3)o2)c1)c1ccccc1`, the inhibition is -5.38% (inactive).

With `COc1ccc2cc(C3=CC(=O)CC(C)(C)C3=O)ccc2c1`, the inhibition was 4.18% (inactive). In the case of `Cc1cc(C)nc(-n2ncc3c2CCCC3=O)n1` it was -7.41% (inactive). `COc1ccc([C@@H]2C[C@H]3[C@@H](CN2S(=O)(=O)c2ccccc2)C(=O)C[C@@H](c2ccccc2F)N3S(=O)(=O)c2ccc(C)cc2)cc1`: the inhibition is -4.64% (inactive). For `CC1CCOC2(O1)C(=O)N(CN1CCN(c3cccc(Cl)c3)CC1)c1ccccc12` (configuration not stated), the inhibition is 16.9% (inactive).

For the molecule `Cc1ccc(Nc2nc(=O)[nH]nc2C)cc1`, the inhibition is 23.2% (inactive).

Take `COCCNC(C(=O)Nc1ccc([N+](=O)[O-])cc1Br)c1ccccc1` (configuration not stated): the inhibition is -2.09% (inactive).

As for `Cc1noc(NS(=O)(=O)c2ccc(NC(=O)CCCOc3ccc(Cl)cc3Cl)cc2)c1C`, the inhibition is 2.83% (inactive). As for `Cc1nnc(NC(=O)CSc2nnc(NC(=O)C(C)(C)C)s2)s1`, the inhibition is 22.2% (inactive). On to `C=CCSc1nnc(NC(=O)CSc2ccccn2)s1`, for which the inhibition was -2.29% (inactive). With `C#CCOCCOCCOCCNc1nc(N2CCN(C(=O)[C@H](Cc3ccc(O)cc3)n3cc([C@@H](N)C(C)CC)nn3)CC2)nc(N2CCN(C(=O)[C@H](CCCCN)n3cc([C@@H](N)CO)nn3)CC2)n1` (some centres not stated), the inhibition was -12.6% (inactive). Turning to `O=C(COc1c(F)c(F)cc(F)c1F)NNC(=O)CC1CCS(=O)(=O)C1` (configuration not stated), the inhibition is -4.18% (inactive).

With `CC1CN(S(=O)(=O)c2cccc(C(=O)OCC(=O)NCc3ccccc3)c2)CC(C)O1` (configuration not stated), the inhibition was -6.28% (inactive).

For the molecule `COc1ccc(N2C(=O)c3ccccc3NC2c2ccccc2O)cc1` (configuration not stated), the inhibition is -3.39% (inactive). As for `Cc1ccc(N2C(=O)c3ccccc3C2C(=O)c2cc(C)ccc2O)cc1` (configuration not stated), the inhibition is 30.2% (inactive). For the molecule `CC(=O)SC1CC(=O)N(c2ccc(C(C)(C)C)cc2)C1=O` (configuration not stated), the inhibition was -11.1% (inactive).

Turning to `O=C(NCc1ccccn1)c1ccc(NC(=O)c2ccco2)cc1`, the inhibition was 1.9% (inactive). In the case of `CCc1nc2ccc(C(=O)NCCc3ccc(OC)c(OC)c3)cc2nc1CC` it was 0.19% (inactive); in that of `COc1ccc(CCNC(=O)c2cc(-c3ccco3)on2)cc1OC`, -1.47% (inactive); in that of `O=C(NCc1ccccn1)c1ccc(=O)oc1`, 11.6% (inactive). As for `COc1ccc(C(=O)NCc2ccccn2)cc1`, the inhibition was 19.1% (inactive). Regarding `O=C(NCCc1ccccc1)c1cc(-c2ccco2)on1`, the inhibition is 25.6% (inactive). In the case of `O=C(NCCc1ccccc1)c1ccc2nccnc2c1` it was 28.7% (inactive); in that of `O=C(NCCc1ccccc1)c1coc(=O)c(Br)c1`, -22.2% (inactive); in that of `CCN(Cc1ccc(NC(C)=O)cc1)CC1CCCN(CCc2cccc(OC)c2)C1` (configuration not stated), 3.62% (inactive). `O=C(Cn1nnc(-c2ccccc2Cl)n1)Nc1cccc(S(=O)(=O)N2CCCC2)c1`: the inhibition was -4.6% (inactive). Consider `COC(=O)c1ccccc1NC(=O)Nc1ccc(Cl)cn1`, for which the inhibition is -0.47% (inactive).

Regarding `O=C(NCc1ccccc1)c1ccc2nccnc2c1`, the inhibition is -2.53% (inactive). With `CCc1nc2ccc(C(=O)NCc3ccccc3)cc2nc1CC`, the inhibition was 13.9% (inactive). Turning to `CC(C(=O)N1CCN(c2ccc(Cl)cc2)CC1)c1ncc(C(F)(F)F)cc1Cl` (configuration not stated), the inhibition is -3.01% (inactive). In the case of `Cc1ccc(S(=O)(=O)NCc2nnc(SCC(=O)Nc3cccc(C)c3C)n2C)cc1` it was -1.43% (inactive); in that of `NS(=O)(=O)c1ccc(NC(=O)NC2CCCCC2)cc1`, 1.56% (inactive); in that of `CSc1oc(-c2ccco2)nc1S(=O)(=O)c1ccc(Br)cc1`, 6.37% (inactive).

Consider `CSc1oc(-c2ccco2)nc1S(=O)(=O)c1ccc(F)cc1`, for which the inhibition is 9.31% (inactive). For the molecule `Cc1ccc2nc3sc(C(=O)Nc4ccc(N5CCOCC5)cc4)c(N)c3cc2c1`, the inhibition was 12.2% (inactive). `NC(=O)c1ccc(OCC(F)(F)F)nc1`: the inhibition was -12.4% (inactive). Regarding `O=C(NC(=S)N1CCN(c2ccc([N+](=O)[O-])cc2)CC1)c1ccccc1Cl`, the inhibition was 0.79% (inactive). Consider `C[C@@H]1CCCCO[C@H](CN(C)C(=O)Nc2cccc3ccccc23)[C@@H](C)CN([C@H](C)CO)C(=O)c2cc(N(C)C)ccc2O1`, for which the inhibition is 4.84% (inactive). Under `CC(=O)N=Cc1c(C)c(C#N)c(=O)n(C)c1O` stands 6.56% (inactive); under `Cc1c(/C=N/Nc2ccc(F)cc2)c(O)n(C)c(=O)c1C#N`, 12.3% (inactive); under `O=C(C1CCN(S(=O)(=O)c2ccc3c(c2)OCCO3)CC1)N1CCc2ccccc21`, 24.2% (inactive). As for `CNS(=O)(=O)c1cc(O)c2c(S(=O)(=O)NC)cccc2c1`, the inhibition is 1.99% (inactive).

For `Oc1ccc(Cl)cc1N=Nc1ccccc1`, the inhibition is 0.9% (inactive). In the case of `COc1ccccc1C(=O)NCCC(=O)Nc1ccc(S(=O)(=O)N2CC(C)CC(C)C2)cc1` (configuration not stated) it was -5.91% (inactive); in that of `CC(C)OC(=O)CSc1nnc(Cc2ccccc2)n1C`, 1.42% (inactive).

Consider `CN(C)C(=O)c1ccc2c(c1)C1C3CCC(C3)C1C(c1ccccc1)N2` (configuration not stated), for which the inhibition is -2.04% (inactive). On to `O=[N+]([O-])c1ccc(Cl)c2c1C1C=CCC1C(c1ccccn1)N2` (configuration not stated), for which the inhibition was -2.51% (inactive). Under `Cc1ccc([N+](=O)[O-])cc1S(=O)(=O)Nc1ccccn1` stands 11.9% (inactive).

Turning to `O=C(O)c1ccc2c(c1)C1C=CCC1C(c1cc3c(cc1Br)OCO3)N2` (configuration not stated), the inhibition is -3.12% (inactive). With `COc1ccc(OC)c(C2Nc3c(Cl)ccc(C(=O)O)c3C3C=CCC32)c1` (configuration not stated), the inhibition was -11.5% (inactive).

For `O=C(O)c1cc(-c2ccccn2)n[nH]1`, the inhibition is -8.59% (inactive). In the case of `CC1(C)CC(=O)C2=C(C1)Nc1cc(C(=O)c3ccccc3)ccc1NC2c1ccccn1` (configuration not stated), the inhibition is 1.75% (inactive). In the case of `Cc1cc([N+](=O)[O-])cc2ncccc12` it was 22.2% (inactive); in that of `Cc1c(CNCCc2ccccc2Cl)c(C(=O)O)c(C)n1-c1ccccc1`, -7.23% (inactive). With `Cc1ccc(C(=O)NC(=S)Nc2cccc(-c3nc4ccccc4s3)c2)cc1`, the inhibition is 9.8% (inactive). Under `CSCCC(NS(=O)(=O)c1ccccc1F)C(=O)NCC(C)(C)N1CCOCC1` (configuration not stated) stands 1.29% (inactive); under `O=C(OCc1nc2ccsc2c(=O)[nH]1)c1ccc(Cl)s1`, 11.9% (inactive).
